rCAG binder: molecules binding r(CAG) RNA repeats; r(CAG) RNA repeat, TO-PRO-1 dye displacement fluorescence; inhibition, % at 3 µM; 1.3% of 370,000 active;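 active means inhibition above the plate cutoff, the mean of all test compounds on that plate plus 3 SD, cut at about 35% in these data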;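 further: 0% = DMSO alone and 100% = 100 µM mitoxantrone as full dye displacement; higher means more dye released from RNA so lower well fluorescence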
KLK7 zymogen act: activates the human kallikrein-7 zymogen. P49862. purified proKLK7, EDANS-DABCYL substrate fluorescence; 100% is mature enzyme control, 0% vehicle. activation, % at 7 µM. 0.9% of 370,000 active. AID 652039;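 active means activation above the mean of all tested compounds plus 3 SD, computed per campaign excluding outliers beyond control limits, cut at about 13% in these data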
DSG3 Ab inh: inhibitors of pemphigus antibody binding to human desmoglein-3 | binding (percent of control), % at 10 µM | P32926 | AID 588358 | DSG3-coupled beads, scFv-anti-DSG3-GFP binding, flow cytometry; active compounds read low | 0.48% of 310,000 active;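 active means binding more than 3 SD below its plate's average and above zero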;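 further: hits lower antibody fragment binding to DSG3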
MPTP block: blocks calcium-induced mitochondrial swelling; isolated mouse mitochondria, Ca2+ swelling absorbance, 30 min; inhibition, % at 10 µM; 1.4% of 360,000 active; AID 602449;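 active means inhibition of 50% or more, scaled per plate between neutral and stimulator controls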;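 further: 0% = DMSO wells given calcium and 100% = 1 mM EGTA wells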
ADAM10 inh: inhibits human ADAM10. inhibition, % at 7 µM. 0.62% of 370,000 active. O14672. recombinant ADAM10, EDANS/DABCYL FRET peptide cleavage, 3 h;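 active means inhibition above a per-campaign cutoff equal to the mean of compounds falling between control-based bounds plus 3 SD, cut at about 20% in these data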;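 further: 0% = DMSO wells while the 100% control is not disclosed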
ADAM17 inh: inhibits human ADAM17 | P78536 | recombinant ADAM17, EDANS/DABCYL FRET peptide cleavage | inhibition, % at 6.95 µM | 0.83% of 370,000 active | AID 720648;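 active means inhibition above the mean of compounds lying between control limits plus 3 SD, set per campaign, cut at about 8.5% in these data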;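 further: 0% = DMSO-only wells as the low control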
MPTP counter: Rhodamine 123 counter-screen of mitochondrial pore hits; isolated mitochondria, membrane potential, Rhodamine 123 fluorescence; AID 624504; 78% of 5,000 active; shares compounds with MPTP block; inhibition, % at 10 µM; in the data active means inhibition above about 22%;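 further: 0% = DMSO vehicle and 100% = positive control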
Starred values were filed as active, the others as inactive; . = not tested or not shown. In the library only some 4.7% were active in any assay of this set; here they are far more common.

SMILES	rCAG binder	KLK7 zymogen act	DSG3 Ab inh	MPTP block	ADAM10 inh	ADAM17 inh	MPTP counter
Cc1nc(C(=O)NCCO)cc2c1[nH]c1ccccc12	2	8	112	0	-114	-40	.
COc1ccc(C(=O)Nc2nc3ccccc3[nH]2)cc1OC	1	0	106	1	7	-2	.
Cc1cc(C)c(C#N)c(SCCS(=O)(=O)c2ccc(C(C)(C)C)cc2)n1	-2	1	106	61*	4	3	20*
Fc1ccccc1NC(=S)Nc1ccc(Br)cc1	2	0	94	97*	4	-5	95*
O=C(C(=O)c1cc(Br)ccc1O)c1cc(Br)ccc1O	34	0	98	95*	-2	1	97*
C[C@H](CO)N1C[C@H](C)[C@@H](CN(C)C(=O)Nc2ccc(N3CCN(C)CC3)cc2)OCc2cn(nn2)CCCC1=O	-1	0	.	.	-7	-4	.
CC(O)(c1ccncc1)c1nc(-c2cccc(C(F)(F)F)c2)cs1 (centres undefined)	0	0	.	90*	-7	4	96*
CCCCNc1c(-c2cccc(-c3ccc(OC)cc3)c2)nc2cc(C)ccn12	1	-40	107	63*	-183	-66	102*
O=C(CCCCCn1c(=S)[nH]c2ccc(N3CCOCC3)cc2c1=O)NCc1ccccc1	3	-2	106	11	-79	-18	.
O=C(CNC(=O)c1ccc(Cl)cc1Cl)OCc1nnc(-c2ccccc2)o1	-3	0	101	0	-11	3	.
S=C(NCCSCc1ccc(Cl)cc1)Nc1ccccc1	0	-1	81	68*	4	2	97*
CCOc1ccc(C2C=C(c3ccccc3)Nc3nnnn32)cc1 (centres undefined)	1	2	88	4	-37	-11	.
CN1CCN(c2ccc(-c3ccnn3C(=O)Nc3cccc(C(F)(F)F)c3)cc2)CC1	21	-1	96	87*	0	-4	100*
C[C@H](CO)N1C[C@H](C)[C@@H](CN(C)Cc2ccccc2)Oc2ccc(NC(=O)Cn3cnnn3)cc2C1=O	2	0	107	-2	-9	-3	.
COC(=O)c1cc(NC(=S)NCc2ccc(Cl)cc2)cc(C(=O)OC)c1	7	0	105	98*	2	7	79*
Cc1[nH]n(-c2ccccc2)c(=O)c1-c1ccccc1	6	0	99	-9	-3	-2	.
COc1ccc2nc(NC(=O)c3sc4nc(C)cc(C)c4c3N)sc2c1	5	0	74*	4	-37	-17	.
c1ccc(Nc2cccc3c(Nc4ccccc4)cccc23)cc1	7	-9	90	6	-166	-92	.
CN(C)S(=O)(=O)c1ccc(Nc2nc(C3CC3)nc3c2nnn3Cc2ccccc2Cl)cc1	4	-1	93	62*	-8	-4	29*
COC(=O)c1cc(S(=O)(=O)N2CCN(C(C)=O)CC2)cn1C	3	0	.	.	2	0	.
COc1ccc(NC(=O)Nc2ccc3c(c2)C(=O)N([C@H](C)CO)C[C@H](C)[C@H](CN(C)C)OCCCC[C@@H](C)O3)cc1	3	1	.	.	-4	-3	.
COc1ccc([C@@H]2[C@@H]3C(=O)N(C(C)(C)C)C(=O)[C@@H]3[C@]3(CC(C)C)C(=O)N(c4ccccc4)C(=O)N23)cc1	-3	0	102	2	0	-2	.
CCOc1ccccc1C(=O)Nc1cc(Cl)ccc1O	19	0	102	92*	8	7	76*
COc1ccc(NS(=O)(=O)c2ccc(N3CCCC3)c(N)c2)cc1	9	0	112	78*	10	4	84*
Cc1cccc(NC(=S)NCCSc2ccc(Cl)cc2)c1	-1	0	.	98*	8	-1	85*
SMILES	rCAG binder	KLK7 zymogen act	DSG3 Ab inh	MPTP block	ADAM10 inh	ADAM17 inh	MPTP counter
Cc1ccc(C)c(NC(=S)NCCSc2ccc(Cl)cc2)c1	4	1	101	76*	11	6	90*
CC[C@H]1c2[nH]c3ccccc3c2C[C@@H]2C(=O)N(c3ccc(F)cc3)C(=O)N21	-2	-1	98	1	1	4	.
CCCC(=O)NC(Nc1cc(C(F)(F)F)ccc1Cl)C(Cl)(Cl)Cl (centres undefined)	-7	0	109	90*	10	2	93*
COc1cccc(S(=O)(=O)N(C)C[C@@H]2Oc3ncc(C#CCN(C)C)cc3C(=O)N([C@H](C)CO)C[C@H]2C)c1	5	0	.	-2	-7	3	.
COc1cc(NC(=O)Cn2nc(C(F)(F)F)c(Br)c2C)cc([N+](=O)[O-])c1	6	0	105	85*	2	-2	82*
O=C(Nc1ccc(OC(F)F)c(Cl)c1)c1cccc(OC(F)F)c1	.	.	103	97*	.	.	95*
COc1ccc(C(=O)c2[nH]c(N)c(C(=O)c3c[nH]c4ccccc34)c2-c2ccc(F)c(OC)c2)cc1	11	-2	.	.	4	1	.
Cc1cccn2c(=O)nc(SCC(=O)NC3CCCCC3)nc12	1	0	90	-4	-18	-3	.
CCN1CCN(S(=O)(=O)c2ccc(Cl)c(C(=O)NC(C)c3ccccc3Cl)c2)CC1 (centres undefined)	-1	0	102	1	-1	-2	.
CCN1CCCC1CNC(=O)c1cc2c(-c3cccc(OC)c3)nn(C)c2s1 (centres undefined)	10	10	118	0	-414	-80	.
Cc1nc2ccccc2nc1SCC(=O)c1ccccc1	2	0	88	75*	13	1	71*
CCNC(=O)C1(C)CCN(C(=O)C(c2ccccc2)c2ccccc2)C1 (centres undefined)	0	-1	.	-1	-4	0	.
O=c1cc(O)c2ccc(O)cc2o1	14	6	96	-2	-37	-11	.
O=C(c1cnn(-c2ccccc2)c1)c1cc(Br)ccc1O	1	1	111	3	-5	2	.
O=C(CSc1ccccn1)Nc1ccc2c(c1)C(=O)c1ccccc1C2=O	10	-1	89	6	4	1	.
OC(c1cc(C(F)(F)F)nc2c(C(F)(F)F)cccc12)C1CCCCN1 (centres undefined)	19	0	98	92*	2	0	-23
O=C(CSc1nncc(=O)[nH]1)NC1CCCCC1	-5	-8	105	-1	-1	-3	.
O=C(COc1cc(Cl)c(Cl)cc1Cl)Nc1ccncc1	1	0	104	76*	3	-1	88*
COc1ccccc1CNc1nc(NCc2ccccc2)nc2ccsc12	1	0	.	74*	-6	1	95*
COc1ccc(Nc2ncnc3sc(-c4ccccc4)cc23)cc1	12	-10	102	71*	-181	-50	61*
Nc1[nH]c(C(=O)c2ccccc2)c(-c2cccc3ccccc23)c1C(=O)c1ccc(Br)cc1	8	1	.	.	1	2	.
c1ccc2sc(NC3=NCN(C4CCCCCC4)CN3)nc2c1	0	1	97	95*	7	0	20
Cc1cc2n(n1)C(c1ccco1)Nc1ccccc1-2 (centres undefined)	5	0	97	3	-73	-16	.
